# According to the supplement of paper PMC8728848:
# Shown is part of a subset that was picked to be rich in the strongest signals.
# Columns and labels:
# Test in all cases: glycan array binding signal (z-score within array); higher = stronger binding
# Details in all cases: glycan notation: IUPAC condensed, linker removed
# Fuc(a1-2)Gal(b1-3)GalNAc = target: Fuc(a1-2)Gal(b1-3)GalNAc
# Summary of the method: (§1)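 Glycan array data were curated from 3228 arrays in the Consortium for Functional Glycomics database and kept only where the protein sequence was available. Glycan names were converted to IUPAC-condensed notation, and columns mapping to the same glycan were averaged. The binding signal is a within-array Z-score, averaged across arrays of the same protein sequence at different concentrations or buffers and across linkers. Negative Z-scores can be read as non-binding.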
# Fuc(a1-2)Gal(b1-3)GlcNAc = target: Fuc(a1-2)Gal(b1-3)GlcNAc
# Summary of the method: as §1
# [1] = target: Fuc(a1-2)Gal(b1-3)GlcNAc(b1-2)Man(a1-3)[Fuc(a1-2)Gal(b1-3)GlcNAc(b1-2)Man(a1-6)]Man(b1-4)GlcNAc(b1-4)GlcNAc
# Summary of the method: as §1
# [2] = target: Fuc(a1-2)Gal(b1-3)GlcNAc(b1-3)GalNAc
# Summary of the method: as §1
# [3] = target: Fuc(a1-2)Gal(b1-3)GlcNAc(b1-3)[Neu5Ac(a2-6)Gal(b1-4)GlcNAc(b1-6)]Gal(b1-4)Glc
# Summary of the method: as §1
# [4] = target: Fuc(a1-2)Gal(b1-4)GlcNAc(b1-2)Man
# Summary of the method: as §1
# [5] = target: Fuc(a1-2)Gal(b1-4)GlcNAc6S
# Summary of the method: as §1
# Fuc(a1-2)Gal6S(b1-4)Glc = target: Fuc(a1-2)Gal6S(b1-4)Glc
# Summary of the method: as §1
# [6] = target: Fuc(a1-2)[Gal(a1-3)]Gal(b1-4)GlcNAc(b1-2)Man(a1-3)[Fuc(a1-2)[Gal(a1-3)]Gal(b1-4)GlcNAc(b1-2)Man(a1-6)]Man(b1-4)GlcNAc(b1-4)[Fuc(a1-6)]GlcNAc
# Summary of the method: as §1
# [7] = target: Fuc(a1-2)[GalNAc(a1-3)]Gal(b1-3)GlcNAc(b1-2)Man(a1-3)[Fuc(a1-2)[GalNAc(a1-3)]Gal(b1-3)GlcNAc(b1-2)Man(a1-6)]Man(b1-4)GlcNAc(b1-4)[Fuc(a1-6)]GlcNAc
# Summary of the method: as §1
# [8] = target: Fuc(a1-2)[GalNAc(a1-3)]Gal(b1-3)GlcNAc(b1-6)GalNAc
# Summary of the method: as §1
# [9] = target: Gal(a1-3)Gal(b1-4)GlcNAc(b1-3)GalNAc
# Summary of the method: as §1
# [10] = target: Gal(b1-3)GlcNAc(b1-6)[Gal(b1-3)]GalNAc
# Summary of the method: as §1
# [11] = target: Gal(b1-3)[Fuc(a1-4)]GlcNAc
# Summary of the method: as §1
# [12] = target: Gal(b1-4)GlcNAc(b1-2)Man(a1-3)[Gal(b1-4)GlcNAc(b1-2)Man(a1-6)][Gal(b1-4)GlcNAc(b1-4)]Man(b1-4)GlcNAc(b1-4)[Fuc(a1-6)]GlcNAc
# Summary of the method: as §1
# [13] = target: Gal(b1-4)GlcNAc(b1-2)Man(a1-6)Man(b1-4)GlcNAc(b1-4)GlcNAc
# Summary of the method: as §1
# Gal3S(b1-3)GalNAc = target: Gal3S(b1-3)GalNAc
# Summary of the method: as §1
# [14] = target: Gal3S(b1-3)[Fuc(a1-4)]GlcNAc
# Summary of the method: as §1
# Gal6S(b1-4)Glc = target: Gal6S(b1-4)Glc
# Summary of the method: as §1
# [15] = target: GalNAc(b1-4)GlcNAc(b1-2)Man
# Summary of the method: as §1
# GalNAc(b1-6)GalNAc = target: GalNAc(b1-6)GalNAc
# Summary of the method: as §1
# [16] = target: GalNAc3S(b1-4)[Fuc(a1-3)]GlcNAc
# Summary of the method: as §1
# GalNAc6S(b1-4)GlcNAc = target: GalNAc6S(b1-4)GlcNAc
# Summary of the method: as §1
# [17] = target: GlcNAc(a1-3)Gal(b1-4)GlcNAc
# Summary of the method: as §1
# [18] = target: GlcNAc(a1-4)Gal(b1-3)GlcNAc
# Summary of the method: as §1
# [19] = target: GlcNAc(a1-4)Gal(b1-4)GlcNAc(b1-3)Gal(b1-4)GlcNAc(b1-3)Gal(b1-4)GlcNAc
# Summary of the method: as §1
# [20] = target: GlcNAc(b1-2)Man(a1-3)[GlcNAc(b1-2)Man(a1-6)]Man(b1-4)GlcNAc(b1-4)[Fuc(a1-6)]GlcNAc
# Summary of the method: as §1
# [21] = target: GlcNAc(b1-2)Man(a1-3)[GlcNAc(b1-4)][GlcNAc(b1-2)Man(a1-6)]Man(b1-4)GlcNAc(b1-4)GlcNAc
# Summary of the method: as §1
# [22] = target: GlcNAc(b1-2)Man(a1-3)[GlcNAc(b1-4)][GlcNAc(b1-2)Man(a1-6)]Man(b1-4)GlcNAc(b1-4)[Fuc(a1-6)]GlcNAc
# Summary of the method: as §1
# [23] = target: GlcNAc(b1-4)GlcNAc(b1-4)GlcNAc
# Summary of the method: as §1
# [24] = target: GlcNAc(b1-4)GlcNAc(b1-4)GlcNAc(b1-4)GlcNAc(b1-4)GlcNAc(b1-4)GlcNAc
# Summary of the method: as §1
# [25] = target: Man(a1-2)Man(a1-3)[Man(a1-6)]Man(a1-6)[Man(a1-2)Man(a1-3)]Man(b1-4)GlcNAc(b1-4)GlcNAc
# Summary of the method: as §1
# [26] = target: Man(a1-2)Man(a1-6)[Man(a1-3)]Man(a1-6)[Man(a1-2)Man(a1-2)Man(a1-3)]Man
# Summary of the method: as §1
# MurNAc(b1-4)GlcNAc = target: MurNAc(b1-4)GlcNAc
# Summary of the method: as §1
# Neu5Ac(a2-6)Gal = target: Neu5Ac(a2-6)Gal
# Summary of the method: as §1
# [27] = target: Neu5Ac(a2-6)Gal(b1-4)GlcNAc(b1-2)Man(a1-3)[GlcNAc(b1-2)Man(a1-6)]Man(b1-4)GlcNAc(b1-4)GlcNAc
# Summary of the method: as §1
# [28] = target: Neu5Ac(a2-6)Gal(b1-4)GlcNAc(b1-3)Gal(b1-4)GlcNAc(b1-3)[Neu5Ac(a2-6)Gal(b1-4)GlcNAc(b1-3)Gal(b1-4)GlcNAc(b1-6)]GalNAc
# Summary of the method: as §1
# [29] = target: Neu5Ac(a2-6)GalNAc(b1-4)GlcNAc
# Summary of the method: as §1
# [30] = target: Neu5Ac(a2-6)GlcNAc(b1-4)GlcNAc(b1-4)GlcNAc
# Summary of the method: as §1
# [31] = target: Neu5Gc(a2-3)Gal(b1-4)GlcNAc
# Summary of the method: as §1
binder,measurement,setting,value
NKR-PIC (Mus musculus) (protein) GTGQKPSREKCCVFIQENLNKTTDCSVNLECPQDWLLHRDKCFHVSQVSNTWEEGQADCGRKGATLLLIQDQEELRFLLDSIKEKYNSFWIGLRFTLPDMNWKWINGTTFNSDVLKITGVTENGSCASILGDKVTPESCASDNRWICQKELNHETPSNDSGT,glycan array binding signal (z-score),Fuc(a1-2)Gal(b1-3)GalNAc,-0.288
same,glycan array binding signal (z-score),Fuc(a1-2)Gal(b1-3)GlcNAc,-0.281
same,glycan array binding signal (z-score),[1],-0.138
same,glycan array binding signal (z-score),[2],-0.371
same,glycan array binding signal (z-score),[3],-0.362
same,glycan array binding signal (z-score),[4],-0.316
same,glycan array binding signal (z-score),[5],-0.32
same,glycan array binding signal (z-score),Fuc(a1-2)Gal6S(b1-4)Glc,-0.317
same,glycan array binding signal (z-score),[6],-0.335
same,glycan array binding signal (z-score),[7],-0.375
same,glycan array binding signal (z-score),[8],-0.363
same,glycan array binding signal (z-score),[9],-0.361
same,glycan array binding signal (z-score),[10],-0.308
same,glycan array binding signal (z-score),[11],-0.262
same,glycan array binding signal (z-score),[12],-0.225
same,glycan array binding signal (z-score),[13],-0.334
same,glycan array binding signal (z-score),Gal3S(b1-3)GalNAc,-0.25
same,glycan array binding signal (z-score),[14],-0.318
same,glycan array binding signal (z-score),Gal6S(b1-4)Glc,-0.305
same,glycan array binding signal (z-score),[15],5.67
same,glycan array binding signal (z-score),GalNAc(b1-6)GalNAc,0.458
same,glycan array binding signal (z-score),[16],-0.38
same,glycan array binding signal (z-score),GalNAc6S(b1-4)GlcNAc,4.94
same,glycan array binding signal (z-score),[17],3.83
same,glycan array binding signal (z-score),[18],1.3
same,glycan array binding signal (z-score),[19],4.1
same,glycan array binding signal (z-score),[20],-0.287
same,glycan array binding signal (z-score),[21],3.99
same,glycan array binding signal (z-score),[22],3.73
same,glycan array binding signal (z-score),[23],4.83
same,glycan array binding signal (z-score),[24],4.62
same,glycan array binding signal (z-score),[25],-0.325
same,glycan array binding signal (z-score),[26],-0.367
same,glycan array binding signal (z-score),MurNAc(b1-4)GlcNAc,4.79
same,glycan array binding signal (z-score),Neu5Ac(a2-6)Gal,-0.258
same,glycan array binding signal (z-score),[27],-0.338
same,glycan array binding signal (z-score),[28],-0.332
same,glycan array binding signal (z-score),[29],4.03
same,glycan array binding signal (z-score),[30],5.02
same,glycan array binding signal (z-score),[31],-0.264
